The text below walks through data of PubChem BioAssay (NCI).

This is part of a sample that, as a whole, favours compounds with a hit. Of some 83,000 tested, about 20% had one in any assay.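 Testing used 96-well plates and a 48-hour single-concentration exposure. Example: -40 means 40% of the starting cells died.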 A number with no mark means an inactive call. Calls of active or inactive are those of the source. How the source made its calls: active means growth percent below 10; inactive means the rest.

Test systems include EKVX NSCLC; SN12C renal; UO-31 renal; TK-10 renal; ACHN renal; CAKI-1 renal; A498 renal; CCRF-CEM leukemia; MOLT-4 leukemia; SR leukemia.
What all share (test): NCI-60 one-dose screen, 48 h (100 = growth as untreated, 0 = no growth, -100 = all killed)
Holding throughout (details): 10 µM unless noted

For the molecule `CCCCCCCCCCCCNc1ncnc2[nH]ncc12`, the growth in the test with EKVX NSCLC was 51.2%; in the test on SN12C renal, 80.3%; in the test on UO-31 renal it was 77.7%; with TK-10 renal it was 88.2%; with ACHN renal, 83.4%; in the test with CAKI-1 renal it was 66.2%. For the same molecule, the growth is 50.4% in the test on A498 renal, 68.3% with CCRF-CEM leukemia, 65.8% in the test with MOLT-4 leukemia and 9.74% (active) in the test on SR leukemia.
With `CSc1nc2c(c(=O)n1C)C(c1ccccc1)C1=C(N2)/C(=C/c2ccccc2)CCC1` (stereo not given), the growth was 39.1% with EKVX NSCLC; 55.4% in the test with SN12C renal; 34.9% in the test on UO-31 renal; 51% with TK-10 renal; 57.3% in the test with ACHN renal; 20.7% in the test with CAKI-1 renal. The growth in the test on A498 renal was 81.4%; in the test on CCRF-CEM leukemia it was 20.6%; with MOLT-4 leukemia it was 27.5%; in the test on SR leukemia, -14.2% (active).
`COc1ccc2[nH]cc(/C=C3/C(=O)Nc4ccc(Cl)cc43)c2c1`: the growth is 46.2% in the test with EKVX NSCLC; 76.6% in the test on SN12C renal; 65.7% in the test with UO-31 renal; 22.2% in the test with TK-10 renal; 18.2% with ACHN renal; 26.6% with CAKI-1 renal. The growth with A498 renal was 67.7%; in the test on CCRF-CEM leukemia, 44.3%; in the test with MOLT-4 leukemia, 39.9%; in the test with SR leukemia, 2.51% (active).
Regarding `COc1ccc2c(c1)/C(=C\c1c[nH]c3ccc(F)cc13)C(=O)N2`, the growth with EKVX NSCLC was 64.8%; in the test on SN12C renal it was 82.2%; in the test on UO-31 renal, 57.8%; in the test with TK-10 renal it was 96.2%; in the test with ACHN renal it was 52.7%; in the test with CAKI-1 renal, 56.7%. Further, the growth in the test on A498 renal is 68.9%; in the test with CCRF-CEM leukemia it was 78.9%; with MOLT-4 leukemia it was 50.6%; in the test on SR leukemia, 46.4%.
